Assay [1] can be described thus: qHTS RealTime-Glo MT Cell Viability Assay in HEK293 cells - 0 hour (AID 1224880). Further: top concentration of the series differs between compounds; nearly all actives have a fitted effect of over 45% in size. Put shortly: (§1)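 Luminescence readout at each listed time point; HEK293, 600 cells/well, RealTime-Glo MT reagent added with cells; compounds pinned (23 nL in DMSO) after 5 h at 37 C; continuous culture at 37 C.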
In general terms: Quantitative high-throughput screening tests each substance at several concentrations.

The nature of assay [2]: A CellTox Green Cytotoxicity Assay to monitor cytotoxicity in HEK293 cells - 32 hour (AID 1224881). Further: nearly all actives have a fitted effect of over 40% in size. Further: potency means the concentration at half of the fitted maximal effect. Put shortly:
(§2)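 Read-out: fluorescence of a cell-impermeant cyanine dye staining DNA of dead cells, proportional to cytotoxicity. HEK293, 600 cells/well with reagent, compound (23 nL DMSO) added after 5 h; reads at 0, 8, 16, 24, 32, 40 h.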

Assay [3] in a line: A CellTox Green Cytotoxicity Assay to monitor cytotoxicity in HepG2 cells - 0 hour (AID 1224882). Further: nearly all actives have a fitted effect of over 35% in size. Further: potency means the concentration at half of the fitted maximal effect. Summed up: (§3)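 HepG2, 600 cells/well premixed w/ CellTox Green; 5 h settle, 37 C/5% CO2; pintool cpd add (DMSO); 37 C, 40 h; fluorescence read at 0, 8, 16, 24, 32, 40 h.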
Assay [4] is described as follows: A CellTox Green Cytotoxicity Assay to monitor cytotoxicity in HepG2 cells - 32 hour (AID 1224883). Further: nearly all actives have a fitted effect of over 50% in size. Further: potency means the concentration at half of the fitted maximal effect. Summed up: as §3
Assay [5] is described as follows: A CellTox Green Cytotoxicity Assay to monitor cytotoxicity in HEK293 cells - 8 hour (AID 1224884). Further: nearly all actives have a fitted effect of over 35% in size. Put shortly: as §2
A short description of assay [6]: qHTS RealTime-Glo MT Cell Viability Assay in HepG2 cells - 16 hour (AID 1224885). Further: nearly all actives have a fitted effect of over 50% in size. Put shortly: (§4)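 Tox21 10K library screened in qHTS format on HepG2 cells carrying RealTime-Glo reagents. Compounds were added after a 5 h preincubation, and the luminescent signal from continuous culture was measured repeatedly during 40 h treatment.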
Assay [7] can be described thus: qHTS RealTime-Glo MT Cell Viability Assay in HEK293 cells - 24 hour (AID 1224886). Further: top concentration of the series differs between compounds; nearly all actives have a fitted effect of over 50% in size. Put shortly:
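Luminescence generated by NanoLuc from substrate produced by living HEK293 cells served as the viability signal. Each value reflects the reading at its stated time point during continuous 40 h compound exposure at 37 C.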

Assay [8] in a line: qHTS RealTime-Glo MT Cell Viability Assay in HEK293 cells - 8 hour (AID 1224887). Further: top concentration of the series differs between compounds; nearly all actives have a fitted effect of over 50% in size. Summed up:
as §1

The nature of assay [9]: A CellTox Green Cytotoxicity Assay to monitor cytotoxicity in HEK293 cells - 16 hour (AID 1224888). Further: nearly all actives have a fitted effect of over 35% in size. Further: potency means the concentration at half of the fitted maximal effect. Put shortly: as §2
Assay [10] can be described thus: qHTS RealTime-Glo MT Cell Viability Assay in HepG2 cells - 0 hour (AID 1224889). Further: nearly all actives have a fitted effect of over 50% in size. Summed up: as §4
Assay [11] in a line: qHTS assay to identify small molecule antagonists of the estrogen receptor alpha (ER-alpha) signaling pathway using the BG1 cell line in the presence of 0.1 nM 17-beta-estradiol - cell viability counter screen (AID 1259241). Further: nearly all actives have a fitted effect of over 40% in size. Summed up: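 Cytotoxicity counter-screen: live-cell protease activity measured by fluorescence (30 min reagent step) in the same wells. Cells were VM7Luc4E2 with endogenous ER-alpha and ERE-driven luciferase, treated 22 hr at 37C alongside 0.1 nM 17beta-estradiol final.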

The nature of assay [12]: qHTS assay to identify small molecule antagonists of the androgen receptor (AR) signaling pathway using the MDA cell line in the presence of 0.5 nM R1881 - cell viability counter screen (AID 1259242). Further: nearly all actives have a fitted effect of over 45% in size. Put shortly:
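Live-cell protease fluorescence, CellTiter-Fluor, 30 min at 37C. Cells: MDA-kb2, 3,000/well, preincubated 5 hr. Compounds plus 0.5 nM R1881 final, 16 hr, 37C, 0% CO2.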

Assay [13] addresses Androgen receptor (Homo sapiens) (UniProt P10275). The experiment in a line: qHTS assay to identify small molecule antagonists of the androgen receptor (AR) signaling pathway using the MDA cell line in the presence of 0.5 nM R1881 (AID 1259243). Further: nearly all actives have a fitted effect of over 50% in size. Summed up: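 MDA-kb2, MMTV-luc (AR/GR elements); 3,000 cells/well; cpd + 0.5 nM R1881 final; 16 hr 37C, 0% CO2; ONE-Glo 30 min RT; luminescence.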

Assay [14] addresses Estrogen receptor (Homo sapiens) (UniProt P03372). The experiment in a line: qHTS assay to identify small molecule antagonists of the estrogen receptor alpha (ER-alpha) signaling pathway using the BG1 cell line in the presence of 0.1 nM 17-beta-estradiol (AID 1259244). Further: nearly all actives have a fitted effect of over 50% in size. Put shortly: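 Luminescence after ONE-Glo (30 min, room temperature) measured ERE-luciferase activity in VM7Luc4E2 cells treated 22 h with compound and 0.1 nM final 17beta-estradiol as stimulator.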

Assay [15] can be described thus: qHTS assay to identify small molecule HDAC inhibitors (AID 1259364).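 Further: wild-type HCT-116 cells with endogenous class I/II HDAC activity; top concentration of the series differs between compounds; nearly all actives have a fitted effect of over 45% in size.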 Put shortly:
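HCT-116 (wild type), 1,500 cells/well, overnight; compound 2 hr 37C 5% CO2; HDAC-Glo I/II reagent 30 min RT; luminescence readout.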

The nature of assay [16]: qHTS assay to identify small molecule HDAC inhibitors - cell viability counter screen (AID 1259365). Put shortly:
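CellTiter-Glo luminescence (30 min, room temperature) reported viability after a 2 h compound exposure at 37 C. Cells: wild-type HCT-116, 1,500 per well, seeded the night before.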

Assay [17] is described as follows: qHTS assay to identify small molecule agonists of the sonic hedgehog signaling (Shh) pathway - cell viability counter screen (AID 1259366). Further: nearly all actives have a fitted effect of over 50% in size. Summed up: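 Cytotoxicity counter screen: CellTiter-Fluor reagent added after 23 h compound exposure, then 1 h at 37C and fluorescence read. Cells were 3T3 Gli1-Luc, seeded 2,000 per well and dosed 4 h post-plating.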
The nature of assay [18]: A CellTox Green Cytotoxicity Assay to monitor cytotoxicity in HepG2 cells - 8 hour (AID 1224890). Further: nearly all actives have a fitted effect of over 45% in size. Further: potency means the concentration at half of the fitted maximal effect. Put shortly: as §3
Assay [19] is described as follows: qHTS assay to identify small molecule antagonists of the sonic hedgehog signaling (Shh) pathway - cell viability counter screen (AID 1259367). Further: nearly all actives have a fitted effect of over 55% in size. Put shortly: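 CellTiter-Fluor signal in conditioned medium-stimulated 3T3 Gli1-Luc cells, 23 hr compound exposure, 37C.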

Inconclusive results are not listed. The source made the active and inactive calls. The call rests on the fitted dose curve; in most records, active means well fitted curve in the direction sought with a large enough effect in the repeat runs; inconclusive means weak or mixed curves; inactive means no such curve, though single readings can be large; an effect the other way counts as inactive or inconclusive.

Estrogen receptor (Homo sapiens), sequence (P03372 whole entry, looked up): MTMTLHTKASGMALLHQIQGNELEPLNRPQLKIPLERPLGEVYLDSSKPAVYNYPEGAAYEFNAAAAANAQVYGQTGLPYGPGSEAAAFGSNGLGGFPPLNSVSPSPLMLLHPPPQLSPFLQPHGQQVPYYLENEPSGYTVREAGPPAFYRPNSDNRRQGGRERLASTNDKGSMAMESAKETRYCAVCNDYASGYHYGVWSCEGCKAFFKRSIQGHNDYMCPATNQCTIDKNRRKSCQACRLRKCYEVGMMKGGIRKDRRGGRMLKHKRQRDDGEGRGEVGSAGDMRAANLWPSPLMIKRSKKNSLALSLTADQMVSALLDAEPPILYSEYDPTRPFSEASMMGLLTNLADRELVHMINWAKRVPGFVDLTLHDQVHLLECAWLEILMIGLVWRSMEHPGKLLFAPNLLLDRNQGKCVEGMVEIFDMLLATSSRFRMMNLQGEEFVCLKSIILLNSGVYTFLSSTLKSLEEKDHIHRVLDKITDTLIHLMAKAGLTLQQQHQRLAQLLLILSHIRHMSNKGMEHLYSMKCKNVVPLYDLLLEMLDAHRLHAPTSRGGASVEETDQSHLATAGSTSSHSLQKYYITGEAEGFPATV
Androgen receptor (Homo sapiens), sequence (P10275 whole entry, looked up): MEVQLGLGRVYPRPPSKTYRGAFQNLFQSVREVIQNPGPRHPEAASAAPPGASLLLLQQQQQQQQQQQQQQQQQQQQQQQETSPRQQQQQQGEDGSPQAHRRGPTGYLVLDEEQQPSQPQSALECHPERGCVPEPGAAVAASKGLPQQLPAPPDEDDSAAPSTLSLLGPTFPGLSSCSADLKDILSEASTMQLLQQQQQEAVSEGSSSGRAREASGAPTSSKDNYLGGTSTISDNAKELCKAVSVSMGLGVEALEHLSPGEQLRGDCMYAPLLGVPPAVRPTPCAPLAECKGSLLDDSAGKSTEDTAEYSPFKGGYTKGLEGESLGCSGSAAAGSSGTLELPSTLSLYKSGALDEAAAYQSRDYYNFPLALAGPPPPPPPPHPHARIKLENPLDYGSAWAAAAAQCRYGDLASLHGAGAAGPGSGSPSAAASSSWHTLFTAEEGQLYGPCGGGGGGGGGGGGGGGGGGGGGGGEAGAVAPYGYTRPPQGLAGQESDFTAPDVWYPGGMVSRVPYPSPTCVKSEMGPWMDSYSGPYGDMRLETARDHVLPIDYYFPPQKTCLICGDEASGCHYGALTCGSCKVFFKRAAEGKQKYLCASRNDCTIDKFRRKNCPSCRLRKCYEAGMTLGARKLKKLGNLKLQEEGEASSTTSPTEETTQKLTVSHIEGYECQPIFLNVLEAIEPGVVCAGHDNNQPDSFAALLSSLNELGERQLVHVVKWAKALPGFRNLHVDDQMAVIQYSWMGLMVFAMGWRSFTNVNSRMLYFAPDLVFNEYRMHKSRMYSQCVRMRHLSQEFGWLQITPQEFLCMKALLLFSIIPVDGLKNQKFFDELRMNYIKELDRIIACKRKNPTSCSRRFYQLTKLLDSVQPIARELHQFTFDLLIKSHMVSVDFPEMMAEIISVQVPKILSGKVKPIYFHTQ

In the case of `Cc1cn([C@H]2C[C@H](F)[C@@H](CO)O2)c(=O)[nH]c1=O`, the Potency result in assay [1], in assay [2], in [3], in assay [4], in assay [5] and in [6] was “inactive” in each case. Also, the Potency result in assay [7], in assay [8], in [9], in [10], in assay [11] and in assay [12] was “inactive” each time. In addition, the Potency entry in assay [13], in assay [14], in [15], in assay [16] and in [17] was “inactive” in each case.
`C=Cc1ccc(OC(C)=O)cc1`: the Potency result in [1], in assay [2], in assay [3], in assay [4], in assay [5] and in assay [6] was “inactive” in each case. Besides, the Potency entry in assay [8], in [9], in [10], in [18], in [11] and in assay [12] was “inactive” throughout. Further, the Potency result in assay [13], in assay [14], in [15], in [16], in [17] and in [19] was “inactive” throughout.
In the case of `FC(F)(F)C(F)(F)C(F)(F)C(F)(F)CCI`, the Potency result in [1], in assay [2], in assay [3], in assay [4], in [6] and in assay [7] was “inactive” in each case. For the same molecule, the Potency entry in assay [8], in [9], in assay [10], in assay [18], in assay [11] and in assay [12] was “inactive” in each case. Besides, the Potency result in assay [14], in assay [15] and in assay [17] was “inactive” in each case.
Take `CCOCCC(=O)OCC`: the Potency entry in assay [1], in assay [2], in assay [3], in assay [4], in assay [6] and in assay [7] was “inactive” throughout. Further, the Potency result in assay [8], in assay [9], in [10], in [18], in assay [11] and in [12] was “inactive” in each case. The Potency result in assay [14], in assay [15], in assay [16], in assay [17] and in [19] was “inactive” each time.
On to `O=C(c1ccccc1)C1CCC1`, for which the Potency result in assay [1], in [6], in assay [7], in assay [8], in assay [10] and in assay [11] was “inactive” each time. For the same molecule, the Potency result in assay [12], in assay [14], in assay [15], in assay [16], in assay [17] and in assay [19] was “inactive” in each case. Also, the Potency in assay [2] was 24.5 µM (active); in assay [3], 38.9 µM (active); in assay [4] it was 38.9 µM (active); in assay [9], 27.5 µM (active); in [18], 38.9 µM (active).
With `CC(C)OC(=O)c1ccccc1C(=O)OC(C)C`, the Potency entry in assay [1], in assay [2], in [3], in assay [4], in assay [5] and in assay [7] was “inactive” in each case. Besides, the Potency result in [9], in [10], in assay [18], in assay [11], in assay [12] and in assay [14] was “inactive” in each case. The Potency entry in assay [15], in assay [16], in [17] and in assay [19] was “inactive” each time.
In the case of `COc1cc(OC)c2ccc(=O)oc2c1`, the Potency result in [1], in [2], in [3], in assay [4], in [5] and in [7] was “inactive” each time. Also, the Potency entry in assay [8], in assay [9], in assay [18], in assay [11], in assay [12] and in [13] was “inactive” each time. Further, the Potency entry in assay [15], in assay [17] and in [19] was “inactive” in each case.

The values above are taken from PubChem BioAssay (Tox21).
